This note sets out measurements from PubChem BioAssay (EPA / NIEHS).

Activity calls are given as the source filed them. Rule for the calls: active = hit-call score of the fitted dose curve at least 0.9, where 1 is the maximum; inactive = score below 0.9.

Assay [1] in a line: ATG_ISRE_CIS: Attagene CIS-FACTORIAL HepG2 Assay for human Interferon Regulatory Factor 1 (IRF1) binding to an Interferon-Stimulated Response Element (ISRE) (AID 2282948). As to conditions: HepG2 ISRE cis-reporter (Attagene), mRNA transcription readout; actives raise or lower the signal. In outline: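 Multiplexed mRNA reporter readout in human liver HepG2 cells: cis-element-driven reporters transfected, compound added for 24 h, transcripts amplified, fluorescently labelled and sized by capillary electrophoresis; curve fitting bidirectional against DMSO.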

Assay [2] in a line: ATG_M_32_CIS: Attagene CIS-FACTORIAL HepG2 Assay for M32 Transcription Factor (Internal Marker) (AID 2282949).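 Note: background control marker of the multiplexed CIS panel rather than a real target.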 Conditions: HepG2 Attagene cis-factorial M32 reporter, mRNA; actives raise or lower the signal. An outline of the steps: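 HepG2 human liver cells transiently transfected with cis-promoter-driven multiple reporter transcription units, dosed 24 h. Reporter mRNA quantified by RT-PCR, FAM-labelled primer extension, HpaI digest and capillary electrophoresis; bidirectional fit versus DMSO baseline.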

Assay [3] in a line: ATG_M_06_CIS: Attagene CIS-FACTORIAL HepG2 Assay for M06 Transcription Factor (Internal Marker) (AID 2282950). As to conditions: HepG2 Attagene CIS-FACTORIAL M06 internal marker reporter; actives raise or lower the signal. In outline:
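One of many multiplexed endpoints: HepG2 reporter mRNA after 24 h dosing, detected by RT-PCR and capillary electrophoresis fluorescence; gain or loss of signal analysed against DMSO.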

Assay [4] has as its target Hypoxia-inducible factor 1-alpha (Homo sapiens) (UniProt Q16665). As to the kind of experiment: ATG_HIF1a_CIS: Attagene CIS-FACTORIAL HepG2 Assay for human Hypoxia Inducible Factor 1 (HIF1A) (AID 2282951). As to conditions: HepG2 Attagene cis-factorial HIF1a reporter transcription; actives raise or lower the signal. In outline:
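HepG2, transient cis-reporter library, 24 h dosing. RNA → RT (oligo dT) → PCR → 6-FAM primer extension → HpaI → CE. Bidirectional curve fit vs DMSO.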

Assay [5] addresses Hepatocyte nuclear factor 6 (Homo sapiens) (UniProt Q9UBC0). The assay can be described thus: ATG_HNF6_CIS: Attagene CIS-FACTORIAL HepG2 Assay for human Hepatocyte Nuclear Factor 6 (HNF6) (AID 2282952). Conditions: HepG2 Attagene cis-factorial HNF6 reporter transcription; actives raise or lower the signal. An outline of the steps:
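Endogenous factor activity read in transiently transfected HepG2 via promoter-regulated reporter transcripts. RNA harvested 24 h post-dosing, reverse-transcribed, PCR-amplified, FAM-labelled, HpaI-digested and resolved by capillary electrophoresis; fitted in both directions against DMSO.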

Assay [6] concerns the target Heat shock factor protein 1 (Homo sapiens) (UniProt Q00613). As to the kind of experiment: ATG_HSE_CIS: Attagene CIS-FACTORIAL HepG2 Assay for human Heat Shock Transcription Factor 1 (HSE) (AID 2282953). Conditions: HepG2 HSE cis-reporter, Attagene RNA transcription; actives raise or lower the signal. In outline: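 Using HepG2 with transfected cis-driven reporter constructs, compound effects on endogenous factor activity are scored as reporter mRNA change at 24 h. Detection: RT-PCR, HpaI digestion, capillary electrophoresis; bidirectional fitting to DMSO.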

Assay [7] can be described thus: ATG_MRE_CIS: Attagene CIS-FACTORIAL HepG2 Assay for human Metal Responsive Element (MRE) (AID 2282954). Conditions: HepG2 MRE cis-reporter transcription, Attagene multiplex; actives raise or lower the signal. In outline: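 Cells were transfected with cis-promoter reporter transcription units, then dosed for 24 h. RNA was reverse-transcribed, amplified, fluorescently labelled and resolved by capillary electrophoresis, and activity was fitted in both directions relative to DMSO.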

Assay [8] can be described thus: ATG_PBREM_CIS: Attagene CIS-FACTORIAL HepG2 Assay for human Phenobarbital-responsive Enhancer Module (PBREM) (AID 2282955). Conditions: HepG2 PBREM cis-reporter, Attagene multiplexed transcription; actives raise or lower the signal. In outline: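 HepG2, transient MRTU transfection, 24 h dosing; RNA → oligo(dT) RT → PCR → 6-FAM extension → HpaI → CE. Bidirectional fit vs DMSO.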

The target of assay [9] is Paired box protein Pax-6 (Homo sapiens) (UniProt P26367). The assay can be described thus: ATG_Pax6_CIS: Attagene CIS-FACTORIAL HepG2 Assay for human Paired Box 6 (PAX6) (AID 2282956). As to conditions: HepG2 CIS-FACTORIAL PAX6 reporter transcription, RNA readout; actives raise or lower the signal. In outline: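 Fluorescent RT-PCR products separated by capillary electrophoresis report PAX6-linked promoter mRNA in HepG2 cells 24 h post-dose. Curves fitted bidirectionally, DMSO as negative control.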

The nature of assay [10]: ATG_PXRE_CIS: Attagene CIS-FACTORIAL HepG2 Assay for human Pregnane X Receptor Element (PXRE) (AID 2282957). As to conditions: HepG2 Attagene CIS-FACTORIAL PXRE reporter, mRNA; actives raise or lower the signal. An outline of the steps:
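Reporter transcripts under endogenous PXR-responsive cis-regulation quantified from total RNA of transfected HepG2 cells 24 h post-dosing, via RT-PCR with fluorescent primer extension and capillary electrophoresis. Gain or loss of signal fitted against DMSO baseline.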

Assay [11] deals with Transcription factor Sp1 (Homo sapiens) (UniProt P08047). The assay can be described thus: ATG_Sp1_CIS: Attagene CIS-FACTORIAL HepG2 Assay for human Specificity Protein 1 (Sp1) (AID 2282961). Conditions: HepG2 Sp1 cis-reporter transcription, actives raise or lower the signal. In outline:
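Measures mRNA induction of an Sp1-linked reporter in HepG2 cells 24 h post-dosing. Multiplexed reporters read by RT-PCR and capillary electrophoresis; DMSO serves as negative control and baseline.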

Assay [12] in a line: ATG_SREBP_CIS: Attagene CIS-FACTORIAL HepG2 Assay for human Sterol Regulatory Element Binding (SREBP) (AID 2282962). As to conditions: HepG2 Attagene cis-factorial SREBP reporter, mRNA; actives raise or lower the signal. An outline of the steps: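 Endogenous factor activity is measured in HepG2 through multiplexed reporter units under cis-element control. Following a 24 h incubation, reporter transcripts are reverse-transcribed, PCR-amplified and sized by capillary electrophoresis; activity is fitted in both directions relative to DMSO.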

In assay [13] the target is Signal transducer and activator of transcription 3 (Homo sapiens) (UniProt P40763). As to the kind of experiment: ATG_STAT3_CIS: Attagene CIS-FACTORIAL HepG2 Assay for human Signal Transducer and Activator of Transcription 3 (STAT3) (AID 2282963). Conditions: HepG2, Attagene cis-factorial STAT3 reporter transcription; actives raise or lower the signal. In outline:
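HepG2, MRTU-transfected, 24 h dosing. RNA → RT → PCR → FAM label → HpaI → CE. Bidirectional fit vs DMSO.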

A short description of assay [14]: ATG_TA_CIS: Attagene CIS-FACTORIAL HepG2 Assay for human TA Basal Promoter (AID 2282964). As to conditions: HepG2 Attagene CIS-factorial TA basal promoter reporter; actives raise or lower the signal. In outline: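 Transient MRTU transfection of HepG2 preceded 24 h compound exposure. Reporter mRNA levels were then read by RT-PCR with capillary electrophoresis, and this background-control endpoint was fitted bidirectionally to DMSO.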

The nature of assay [15]: ATG_TCF_b_cat_CIS: Attagene CIS-FACTORIAL HepG2 Assay for human T-Cell-Factor with beta-catenin (TCF/b-cat) (AID 2282965). Conditions: HepG2 TCF/beta-catenin cis-reporter transcription, actives raise or lower the signal. In outline: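 HepG2 cells transiently transfected with multiple cis-promoter-regulated reporter transcription units, so endogenous transcription factor activity is measured. Reporter mRNA read 24 hours after dosing by RT-PCR, fluorescent labelling and capillary electrophoresis; bidirectional fitting against DMSO.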

Assay [16] is described as follows: ATG_GRE_CIS: Attagene CIS-FACTORIAL HepG2 Assay for human Glucocorticoid Response Elements (GRE) (AID 2282947). As to conditions: HepG2 GRE cis-reporter, Attagene multiplex mRNA; actives raise or lower the signal. In outline: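 Cells (HepG2) bearing transfected cis-promoter reporter transcription units were treated with chemical for 24 hours. Reporter mRNA was measured via RT-PCR with capillary electrophoresis, and activity was fitted in both directions relative to DMSO.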

A short description of assay [17]: ATG_PPRE_CIS: Attagene CIS-FACTORIAL HepG2 Assay for human Peroxisome Proliferator-activated Response Element (PPRE) (AID 2282958). As to conditions: HepG2 PPRE cis-element reporter, Attagene transcription factor profiling; actives raise or lower the signal. In outline:
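Transcript-level reporter induction in transfected HepG2 cells after 24 h chemical exposure, quantified by fluorescence from RT-PCR products separated by capillary electrophoresis.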

The nature of assay [18]: ATG_RORE_CIS: Attagene CIS-FACTORIAL HepG2 Assay for human RAR-related Orphan Receptor Element (RORE) (AID 2282959). Conditions: HepG2 Attagene cis-factorial RORE reporter, mRNA; actives raise or lower the signal. An outline of the steps:
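Multiplexed reporter assay measuring mRNA induction from a cis promoter element in transiently transfected HepG2 cells after 24 h treatment. Detection via RT-PCR and capillary electrophoresis fluorescence; DMSO serves as baseline.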

A short description of assay [19]: ATG_Sox_CIS: Attagene CIS-FACTORIAL HepG2 Assay for human SRY-box transcription factor (SOX) (AID 2282960). Conditions: HepG2 Attagene cis-factorial SOX reporter, mRNA; actives raise or lower the signal. In outline: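 Cells were transfected with reporter constructs under cis-regulatory promoters, then exposed to chemicals for 24 h. Reporter transcripts were quantified by fluorescence after RT-PCR and capillary electrophoresis; activity was fitted in both directions against DMSO.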

Sequence of Transcription factor Sp1 (Homo sapiens) (P08047 whole entry, looked up): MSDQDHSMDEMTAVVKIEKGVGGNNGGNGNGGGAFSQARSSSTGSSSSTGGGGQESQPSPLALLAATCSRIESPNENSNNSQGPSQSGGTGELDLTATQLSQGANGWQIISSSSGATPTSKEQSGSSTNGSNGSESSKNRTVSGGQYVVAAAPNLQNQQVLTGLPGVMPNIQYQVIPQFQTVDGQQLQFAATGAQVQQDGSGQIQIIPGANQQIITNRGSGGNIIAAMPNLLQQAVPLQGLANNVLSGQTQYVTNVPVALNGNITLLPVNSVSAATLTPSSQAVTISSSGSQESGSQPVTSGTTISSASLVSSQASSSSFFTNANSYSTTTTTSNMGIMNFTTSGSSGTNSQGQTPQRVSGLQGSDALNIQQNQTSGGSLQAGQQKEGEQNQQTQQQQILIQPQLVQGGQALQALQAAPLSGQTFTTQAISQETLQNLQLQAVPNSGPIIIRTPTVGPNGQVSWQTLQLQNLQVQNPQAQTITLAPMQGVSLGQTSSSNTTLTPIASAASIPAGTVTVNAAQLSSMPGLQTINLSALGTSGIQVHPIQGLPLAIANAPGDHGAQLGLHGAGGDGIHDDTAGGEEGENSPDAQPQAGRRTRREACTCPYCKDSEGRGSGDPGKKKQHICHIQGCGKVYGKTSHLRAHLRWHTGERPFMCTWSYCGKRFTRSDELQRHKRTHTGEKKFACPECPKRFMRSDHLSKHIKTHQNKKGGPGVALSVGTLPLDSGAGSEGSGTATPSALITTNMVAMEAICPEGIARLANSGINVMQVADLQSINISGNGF
Sequence of Heat shock factor protein 1 (Homo sapiens) (Q00613 whole entry, looked up): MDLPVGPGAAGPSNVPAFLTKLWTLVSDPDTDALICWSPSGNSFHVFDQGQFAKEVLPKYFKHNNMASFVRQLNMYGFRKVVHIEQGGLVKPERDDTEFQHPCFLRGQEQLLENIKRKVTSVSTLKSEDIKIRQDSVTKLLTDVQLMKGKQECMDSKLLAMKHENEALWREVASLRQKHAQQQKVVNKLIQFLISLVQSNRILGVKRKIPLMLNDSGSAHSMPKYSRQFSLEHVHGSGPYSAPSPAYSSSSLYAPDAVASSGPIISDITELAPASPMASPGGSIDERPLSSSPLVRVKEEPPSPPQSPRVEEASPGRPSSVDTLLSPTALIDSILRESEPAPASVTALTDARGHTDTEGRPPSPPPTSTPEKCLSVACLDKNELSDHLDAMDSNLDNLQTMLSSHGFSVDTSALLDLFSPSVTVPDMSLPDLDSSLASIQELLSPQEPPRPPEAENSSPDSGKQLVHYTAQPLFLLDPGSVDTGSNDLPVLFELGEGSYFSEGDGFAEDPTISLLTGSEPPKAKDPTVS
Sequence of Hepatocyte nuclear factor 6 (Homo sapiens) (Q9UBC0 whole entry, looked up): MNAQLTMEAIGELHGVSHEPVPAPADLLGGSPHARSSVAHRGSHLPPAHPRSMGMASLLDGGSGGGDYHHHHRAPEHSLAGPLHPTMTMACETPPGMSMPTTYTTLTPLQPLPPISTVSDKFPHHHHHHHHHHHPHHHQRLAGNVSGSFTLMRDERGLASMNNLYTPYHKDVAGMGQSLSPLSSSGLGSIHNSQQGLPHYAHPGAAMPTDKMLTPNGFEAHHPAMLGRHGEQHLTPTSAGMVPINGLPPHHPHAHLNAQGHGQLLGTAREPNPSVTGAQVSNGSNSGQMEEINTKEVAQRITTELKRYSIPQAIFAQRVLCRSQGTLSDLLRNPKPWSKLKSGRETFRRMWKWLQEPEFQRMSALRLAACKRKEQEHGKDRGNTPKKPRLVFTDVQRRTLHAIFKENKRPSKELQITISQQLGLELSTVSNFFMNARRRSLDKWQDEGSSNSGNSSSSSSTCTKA
Sequence of Paired box protein Pax-6 (Homo sapiens) (P26367 whole entry, looked up): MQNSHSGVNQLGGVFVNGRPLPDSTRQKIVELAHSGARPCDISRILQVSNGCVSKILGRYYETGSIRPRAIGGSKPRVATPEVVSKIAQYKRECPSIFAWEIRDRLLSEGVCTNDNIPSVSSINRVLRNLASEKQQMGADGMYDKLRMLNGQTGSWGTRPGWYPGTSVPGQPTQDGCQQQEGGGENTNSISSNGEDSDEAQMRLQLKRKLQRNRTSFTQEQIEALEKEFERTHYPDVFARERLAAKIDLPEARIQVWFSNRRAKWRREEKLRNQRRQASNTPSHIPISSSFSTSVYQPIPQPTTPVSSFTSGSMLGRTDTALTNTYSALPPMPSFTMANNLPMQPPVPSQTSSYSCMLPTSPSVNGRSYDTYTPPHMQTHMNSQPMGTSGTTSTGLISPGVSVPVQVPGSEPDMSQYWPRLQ
Sequence of Hypoxia-inducible factor 1-alpha (Homo sapiens) (Q16665 whole entry, looked up): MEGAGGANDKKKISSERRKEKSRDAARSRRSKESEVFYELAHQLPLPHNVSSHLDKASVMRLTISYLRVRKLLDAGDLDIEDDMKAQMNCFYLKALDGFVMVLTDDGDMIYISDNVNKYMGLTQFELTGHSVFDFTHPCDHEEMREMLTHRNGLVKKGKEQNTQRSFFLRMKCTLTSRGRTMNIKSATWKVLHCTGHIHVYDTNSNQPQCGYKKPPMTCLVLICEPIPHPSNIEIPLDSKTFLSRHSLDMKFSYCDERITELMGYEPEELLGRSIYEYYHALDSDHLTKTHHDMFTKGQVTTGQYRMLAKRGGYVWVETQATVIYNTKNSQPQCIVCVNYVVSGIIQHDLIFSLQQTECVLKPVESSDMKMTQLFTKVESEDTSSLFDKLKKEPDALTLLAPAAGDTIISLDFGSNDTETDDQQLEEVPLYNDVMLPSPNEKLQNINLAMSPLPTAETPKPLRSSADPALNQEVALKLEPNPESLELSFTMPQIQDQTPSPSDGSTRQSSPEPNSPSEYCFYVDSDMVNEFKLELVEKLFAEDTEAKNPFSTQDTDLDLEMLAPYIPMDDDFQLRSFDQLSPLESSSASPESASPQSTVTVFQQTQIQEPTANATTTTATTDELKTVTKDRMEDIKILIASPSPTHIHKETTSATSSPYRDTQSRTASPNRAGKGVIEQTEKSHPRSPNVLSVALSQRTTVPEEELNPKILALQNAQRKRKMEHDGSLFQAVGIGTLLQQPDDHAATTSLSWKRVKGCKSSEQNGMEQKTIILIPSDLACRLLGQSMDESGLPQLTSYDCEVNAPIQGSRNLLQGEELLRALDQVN
Sequence of Signal transducer and activator of transcription 3 (Homo sapiens) (P40763 whole entry, looked up): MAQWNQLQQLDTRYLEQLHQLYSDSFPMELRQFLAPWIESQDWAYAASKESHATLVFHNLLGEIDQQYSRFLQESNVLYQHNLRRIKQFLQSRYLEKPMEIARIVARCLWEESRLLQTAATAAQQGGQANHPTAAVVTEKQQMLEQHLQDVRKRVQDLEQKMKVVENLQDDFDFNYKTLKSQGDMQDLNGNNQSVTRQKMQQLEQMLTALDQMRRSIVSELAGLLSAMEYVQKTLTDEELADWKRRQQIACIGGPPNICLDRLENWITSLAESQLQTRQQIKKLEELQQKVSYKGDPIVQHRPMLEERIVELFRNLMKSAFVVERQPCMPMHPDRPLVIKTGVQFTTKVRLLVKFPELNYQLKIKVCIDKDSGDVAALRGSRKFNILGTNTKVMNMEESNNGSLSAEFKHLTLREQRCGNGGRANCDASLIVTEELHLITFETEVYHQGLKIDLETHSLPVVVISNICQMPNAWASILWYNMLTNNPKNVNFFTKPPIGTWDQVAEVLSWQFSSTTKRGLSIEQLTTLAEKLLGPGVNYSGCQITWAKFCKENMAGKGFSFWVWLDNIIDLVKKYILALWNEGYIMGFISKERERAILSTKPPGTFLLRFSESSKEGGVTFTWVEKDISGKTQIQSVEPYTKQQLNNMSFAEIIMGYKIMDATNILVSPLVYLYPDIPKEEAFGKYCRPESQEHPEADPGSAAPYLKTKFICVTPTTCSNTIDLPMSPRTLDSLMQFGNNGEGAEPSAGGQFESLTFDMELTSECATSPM

Regarding `C[C@](N)(Cc1ccc(O)c(O)c1)C(=O)O`, the compound was classed as inactive in assay [1], in assay [2], in [3], in assay [4], in assay [5] and in assay [6]. The compound was called inactive in assay [7], in assay [8], in [9], in [10], in [11] and in assay [12]. Also, the call in [13], in [14] and in assay [15] was inactive.
Regarding `COc1ccc(-n2nc(C(F)F)cc2-c2ccc(S(C)=O)cc2)cc1` (stereo unspecified), the compound was classed as inactive in assay [16], in assay [1], in [2], in assay [3], in assay [4] and in assay [5]. The outcome in [7], in assay [9], in [17], in assay [18], in assay [19] and in assay [11] was inactive. Also, the result in [13], in assay [14] and in assay [15] was inactive. The values for the AC50 in assay [10] and in assay [12] were 26.6 µM (active) and 126 µM (active), respectively.
As to `O=C1CCC(N2C(=O)c3ccccc3C2=O)C(=O)N1` (stereo unspecified), the compound was classed as inactive in assay [16], in assay [1], in assay [2], in assay [3], in [5] and in [7]. Also, the result in assay [8], in [9], in [10], in assay [17], in assay [11] and in assay [12] was inactive. Besides, the compound was called inactive in [13], in assay [14] and in assay [15].
On to `O=C1OC(=O)C2C3C=CC(C3)C12` (stereo unspecified), for which the outcome in assay [1], in assay [2], in assay [3], in assay [4], in assay [5] and in [7] was inactive. Moreover, the compound was classed as inactive in [9], in assay [10], in assay [17], in assay [18], in assay [11] and in assay [12]. For the same compound, the compound was classed as inactive in assay [13], in assay [14] and in assay [15].
As for `O=C(O)c1cccc(N(Cc2cccnc2)c2ccc(OC(F)F)c(OC(F)F)c2)c1`, the result in assay [1], in [2], in assay [3], in assay [4], in [5] and in assay [6] was inactive. The result in assay [7], in assay [8], in assay [9], in assay [18], in assay [11] and in [12] was inactive. Further, the compound was called inactive in assay [13] and in assay [14]. Further, the half-maximal activity concentration (AC50) (commonly the concentration at which the activity in the assay is half-maximal) in [10] was 26.2 µM (active); in assay [17], 25.1 µM (active); in assay [15] it was 100 µM (active).
`CC(C)CCO`: the compound was classed as inactive in [1], in [2], in assay [3], in assay [4], in [5] and in [6]. The call in assay [7], in assay [9], in assay [10], in [17], in assay [18] and in assay [19] was inactive. Further, the outcome in assay [11], in assay [12], in assay [13], in assay [14] and in [15] was inactive.
On to `Cn1cnc([N+](=O)[O-])c1Sc1ncnc2nc[nH]c12`, for which the compound was classed as inactive in [16], in assay [2], in [3], in assay [5], in assay [7] and in [8]. Further, the call in [9], in assay [10], in assay [17], in [18], in [19] and in [11] was inactive. Besides, the result in assay [12], in assay [13], in [14] and in assay [15] was inactive. Further, in [1], the AC50 was 63.3 µM (active).
For `C=CC(=C)CCC=C(C)C`, the compound was called inactive in assay [16], in assay [1], in assay [2], in assay [3], in assay [4] and in assay [5]. Also, the compound was called inactive in [7], in assay [8], in assay [9], in assay [18], in assay [19] and in [11]. In addition, the call in [12], in [13], in assay [14] and in [15] was inactive. For the same compound, the AC50 in assay [10] is 18.8 µM (active).
`CN(C)c1ccc(N=NS(=O)(=O)O)cc1`: the outcome in [16], in assay [1], in [2], in assay [3], in assay [5] and in [7] was inactive. Further, the outcome in assay [8], in assay [9], in assay [10], in assay [11], in [12] and in assay [13] was inactive. The compound was classed as inactive in assay [14] and in [15]. Also, the AC50 in [4] is 40.9 µM (active); in assay [18], 38.6 µM (active).
